The list is not random: actives were taken first. Their share in the collection is about 1.3%.
NCOA2 inhibitor: inhibition of GAL4-SRC2 driven luciferase reporter, primary screen, SRC2 inhibitor project, cell-based, luminescence | Nuclear receptor coactivator 2 (Homo sapiens), Q15596 | HEK293 GAL4-SRC2 luciferase reporter | inhibition, % at 9 µM | actives 0.17% (n = 370,000) | AID 651957, 2012;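 active means inhibition above the mean inhibition of all tested compounds plus 3 SD, set per campaign, cut at about 52% in these data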;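 further: 0% = DMSO treated cells and 100% = cells given Gossypol at 36 µM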
NCOA1 inh: SRC1 coactivator transcriptional activity inhibitors, primary screen, cell-based, luminescence. Nuclear receptor coactivator 1 (Homo sapiens), Q15788. HEK293 GAL4-SRC1 luciferase reporter. inhibition, % at 3.6 µM. actives 0.12% (n = 360,000);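 active means inhibition above the campaign mean plus 3 SD, with each screening campaign given its own cutoff, cut at about 60% in these data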;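 further: 0% = DMSO treated cells and 100% = gossypol at 36 µM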
NR5A2 inv ag: LRH-1 (NR5A2) inverse agonists, primary screen, cell-based, luminescence, HEK293T, StAR-luciferase reporter | Nuclear receptor subfamily 5 group A member 2 (Homo sapiens), O00482 | LRH-1 transfected, 24 h | inhibition, % at 3.6 µM | actives 0.13% (n = 360,000) | AID 602396, 2012;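 active means inhibition above the mean inhibition of all tested compounds plus 3 SD, cut at about 73% in these data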;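 further: 0% = DMSO wells and 100% = reporter-only cells lacking LRH-1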
Target sequence (O00482 whole entry, looked up): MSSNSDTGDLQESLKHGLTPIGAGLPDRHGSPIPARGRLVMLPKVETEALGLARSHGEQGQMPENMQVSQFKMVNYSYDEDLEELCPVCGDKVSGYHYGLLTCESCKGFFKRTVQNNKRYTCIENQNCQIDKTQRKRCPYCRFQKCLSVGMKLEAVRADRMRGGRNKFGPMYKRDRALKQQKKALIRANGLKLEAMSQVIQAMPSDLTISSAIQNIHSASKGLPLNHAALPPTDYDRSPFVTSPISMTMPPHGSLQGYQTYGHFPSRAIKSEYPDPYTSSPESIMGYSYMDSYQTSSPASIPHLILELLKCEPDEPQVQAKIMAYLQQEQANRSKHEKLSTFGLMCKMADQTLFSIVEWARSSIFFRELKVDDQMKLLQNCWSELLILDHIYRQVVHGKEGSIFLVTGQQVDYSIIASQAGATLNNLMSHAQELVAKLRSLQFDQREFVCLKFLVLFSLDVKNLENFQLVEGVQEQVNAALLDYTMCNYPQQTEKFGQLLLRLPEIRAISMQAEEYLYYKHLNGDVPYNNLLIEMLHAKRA
SRC3 inh: SRC3 coactivator transcriptional activity inhibitors, primary screen, cell-based, luminescence; Nuclear receptor coactivator 3 (Homo sapiens), Q9Y6Q9; HEK293 GAL4-SRC3 luciferase reporter; inhibition, % at 3.6 µM; actives 0.17% (n = 360,000);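 active means inhibition above a per-campaign cutoff, the mean of all compounds plus 3 SD, cut at about 60% in these data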;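 further: 0% = DMSO-treated cells and 100% = gossypol-treated cells at 36 µM; higher means less SRC3-driven luciferase light from the GAL4 reporter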
NR2F2 inh: NR2F2 transcriptional activity inhibitors, primary screen, cell-based, luciferase reporter, HEK293T, luminescence; actives 0.7% (n = 370,000); COUP transcription factor 2 (Homo sapiens), P24468; HEK293T NGFI-A luciferase reporter; inhibition, % at 8.6 µM;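 active means inhibition above a per-plate cutoff, mean inhibition of test wells between control levels plus 3 SD, cut at about 38% in these data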;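 further: cells cotransfected with COUP-TFII expression vector driving the NGFI-A reporter; 0% = median of COUP-TF2 test wells and 100% = reporter-only cells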
Gli-Sufu antag: Gli-Sufu pathway antagonists, primary screen, luciferase luminescence, Sufu-KO-LIGHT cells, uHTS; Sufu-KO-LIGHT fibroblasts, Gli luciferase reporter luminescence; inhibition, % at 5 µM; actives 0.74% (n = 340,000);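 active means inhibition above about 55%, limit read from the data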;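 further: 0% = DMSO-treated cells and 100% = wells with medium but no cells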
An asterisk follows results filed as active.

COC(=O)[C@H](C(C)C)N1Cc2nnn(Cc3ccc(C)cc3)c2-c2ccccc2S1(=O)=O was read as NCOA2 inhibitor -1 and NR2F2 inh -13.
CCc1cc2c(nc1CC)CCCN2S(=O)(=O)c1ccccc1 was read as NCOA2 inhibitor 1 and NR2F2 inh 14.
For COc1ccc(OC)c(C(=O)NC(CC(N)=O)c2ccc(NCCN3CCCC3)c([N+](=O)[O-])c2)c1 (stereo unspecified) the results were NCOA2 inhibitor -11, NCOA1 inh 6, NR5A2 inv ag -40, SRC3 inh 3, NR2F2 inh -2 and Gli-Sufu antag 4.
Cc1cc(C)c2sc(NNC(=O)c3ccc(S(=O)(=O)N4CCc5ccccc5C4)cc3)nc2c1 was read as NCOA2 inhibitor 38, NCOA1 inh 70*, NR5A2 inv ag 70, SRC3 inh 81*, NR2F2 inh -19 and Gli-Sufu antag 26.
Screening CC(=O)N1c2ccc(S(=O)(=O)N3CCCCC3)cc2CC1C (stereo unspecified) returned NCOA2 inhibitor -7, NCOA1 inh 3, NR5A2 inv ag 11, SRC3 inh 7, NR2F2 inh 4 and Gli-Sufu antag -13.
For S=C1Cc2ccccc2N1 the results were NCOA2 inhibitor 67*, NCOA1 inh -1, NR5A2 inv ag 64, SRC3 inh 17, NR2F2 inh 60* and Gli-Sufu antag 13.
`CN(C)CCCNc1c2c(nc3ccccc13)CCC2` gave NCOA2 inhibitor -34, NCOA1 inh 20, NR5A2 inv ag -16, SRC3 inh 17, NR2F2 inh -15 and Gli-Sufu antag 11.
CC(=NNC(=S)N1CC2CCC(CC2)C1)c1cnccn1 was read as NCOA2 inhibitor -29, NCOA1 inh 77*, NR5A2 inv ag 8, SRC3 inh 78*, NR2F2 inh -1 and Gli-Sufu antag 55.
Screening COc1ccc(CN[C@@H]2CC[C@@]34CCCN3C(=O)CCC[C@H]4C2)cc1OC returned NR2F2 inh -1.
`O=C(COC(=O)c1cnccn1)c1ccc2ccccc2c1` gave NCOA2 inhibitor 2, NCOA1 inh 3, NR5A2 inv ag -9, SRC3 inh 6, NR2F2 inh 9 and Gli-Sufu antag 6.
O=C(CSc1nnc(-c2ccc(Cl)cc2)n1Cc1ccco1)Nc1cccc2ccccc12 was read as NCOA2 inhibitor -17 and NR2F2 inh -4.
`C#CCCCN([C@H](C(=O)OC)C(C)C)S(=O)(=O)c1ccccc1Br` gave NCOA2 inhibitor 8 and NR2F2 inh 14.
`O=C(O)C1CCCCC1C(=O)Nc1ccc2c(c1)OCCO2` (stereo unspecified) gave NCOA2 inhibitor 55*, NCOA1 inh 43, NR5A2 inv ag 63, SRC3 inh 49, NR2F2 inh 26 and Gli-Sufu antag -2.
Screening CCC(=O)NC(c1cccs1)c1ccc2cccnc2c1O (stereo unspecified) returned NCOA2 inhibitor 31, NCOA1 inh 10, NR5A2 inv ag 18, SRC3 inh 36, NR2F2 inh 17 and Gli-Sufu antag 81*.
COC(=O)N1C[C@H](OC)[C@H]2C[C@@H]1c1ccccc1O2 was read as NCOA2 inhibitor -51 and NR2F2 inh 4.
`CC[C@@]1(O)C(=O)OCc2c1cc1n(c2=O)Cc2cc3c(N)cccc3nc2-1` gave NCOA2 inhibitor 47, NCOA1 inh 58, NR5A2 inv ag 91*, SRC3 inh 73*, NR2F2 inh 12 and Gli-Sufu antag 65*.
`Cc1sc2ncnc(N3CCN(CCOc4ccc(Cl)cc4)CC3)c2c1C` gave NCOA2 inhibitor 16, NCOA1 inh 23, NR5A2 inv ag 28, SRC3 inh -7, NR2F2 inh 31 and Gli-Sufu antag 74*.
Screening COc1ccc(N(C)S(=O)(=O)c2cccc(C(=O)Nc3nc4ccccc4[nH]3)c2)cc1 returned NCOA2 inhibitor 10, NCOA1 inh 5, NR5A2 inv ag -22, SRC3 inh 10, NR2F2 inh -10 and Gli-Sufu antag 7.
`CCC(=O)N1CCc2cc(Br)c(S(=O)(=O)NCc3ccccc3OC)cc21` gave NCOA2 inhibitor -27 and NR2F2 inh 0.
For COc1ccc(Oc2ccc3c(C(F)(F)F)cc(C(F)(F)F)nc3n2)cc1 the results were NCOA2 inhibitor 13, NCOA1 inh 3, NR5A2 inv ag -9, SRC3 inh 9, NR2F2 inh 11 and Gli-Sufu antag -23.
C[C@@H]1C(=O)N2N=Cc3cc4ccccc4cc3[C@H]2N2N=Cc3cc4ccccc4cc3[C@@H]12 was read as NCOA2 inhibitor 1 and NR2F2 inh -14.
For O=C(Nc1ccc2c(c1)OCO2)O[C@@H]1CC[C@@]23CCCN2C(=O)CCC[C@H]3C1 the results were NR2F2 inh -14.
For COc1ccccc1NC(=O)c1ccc(S(=O)(=O)N2CCCC2)cc1 the results were NCOA2 inhibitor -16, NCOA1 inh 13, NR5A2 inv ag -29, SRC3 inh -10, NR2F2 inh 4 and Gli-Sufu antag -5.
`CC(C)(C)c1ccc(C(=O)Nc2sc3c(c2C(=O)O)CCC3)cc1` gave NCOA2 inhibitor 68*, NCOA1 inh 67*, NR5A2 inv ag 84*, SRC3 inh 77*, NR2F2 inh 29 and Gli-Sufu antag 4.
C/C(=N/NC(=O)c1ccc(C(C)(C)C)cc1)c1ccccn1 was read as NCOA2 inhibitor 0, NCOA1 inh -9, NR5A2 inv ag -11, SRC3 inh 14, NR2F2 inh 8 and Gli-Sufu antag 65*.
CC(=O)Nc1cc(-c2nn(C)c(=O)c3ccccc23)ccc1N1CCCCC1 was read as NCOA2 inhibitor -9, NCOA1 inh -2, NR5A2 inv ag 21, SRC3 inh 11, NR2F2 inh -9 and Gli-Sufu antag 5.
Screening COC(=O)C1CN(CCO)CCS(=O)(=O)N1Cc1cccc(Cl)c1 (stereo unspecified) returned NCOA2 inhibitor 21 and NR2F2 inh -18.
For CCCC(=O)NC(c1ccccc1OC)c1ccc2cccnc2c1O (stereo unspecified) the results were NCOA1 inh 39, NR5A2 inv ag 80* and SRC3 inh 53.
`C#CCN1CC(N(C)CCOC(=O)CC2C=CCC2)CS1(=O)=O` (stereo unspecified) gave NCOA2 inhibitor 6 and NR2F2 inh 6.

From PubChem BioAssay
